Assay [1] has as its system Proto-oncogene tyrosine-protein kinase receptor Ret (Homo sapiens), P07949 [Y791F]. The following applies: at 1 µM.
Assay [2] has as its target Macrophage-stimulating protein receptor (Homo sapiens) (UniProt Q04912). To be noted: at 0.1 µM.
For assay [3] the target is unchanged. The following applies: at 1 µM.
In assay [4] the target is Proto-oncogene tyrosine-protein kinase ROS (Homo sapiens) (UniProt P08922). To be noted: at 0.1 µM.
The target is the same in assay [5]. To be noted: at 1 µM.
Assay [6] addresses Proto-oncogene tyrosine-protein kinase Src (Homo sapiens) (UniProt P12931). To be noted: at 0.1 µM.
For assay [7] the target is unchanged. To be noted: at 1 µM.
Assay [8] addresses Tyrosine-protein kinase Srms (Homo sapiens) (UniProt Q9H3Y6). The following applies: at 0.1 µM.
For assay [9] the target is unchanged. The following applies: at 1 µM.
Assay [10] addresses Tyrosine-protein kinase SYK (Homo sapiens) (UniProt P43405). The following applies: at 0.1 µM.
Assay [11] has the same target. The following applies: at 1 µM.
For assay [12], the target named is T1, Tyrosine-protein kinase Tec (Homo sapiens) (UniProt P42680).
T1 sequence (whole entry): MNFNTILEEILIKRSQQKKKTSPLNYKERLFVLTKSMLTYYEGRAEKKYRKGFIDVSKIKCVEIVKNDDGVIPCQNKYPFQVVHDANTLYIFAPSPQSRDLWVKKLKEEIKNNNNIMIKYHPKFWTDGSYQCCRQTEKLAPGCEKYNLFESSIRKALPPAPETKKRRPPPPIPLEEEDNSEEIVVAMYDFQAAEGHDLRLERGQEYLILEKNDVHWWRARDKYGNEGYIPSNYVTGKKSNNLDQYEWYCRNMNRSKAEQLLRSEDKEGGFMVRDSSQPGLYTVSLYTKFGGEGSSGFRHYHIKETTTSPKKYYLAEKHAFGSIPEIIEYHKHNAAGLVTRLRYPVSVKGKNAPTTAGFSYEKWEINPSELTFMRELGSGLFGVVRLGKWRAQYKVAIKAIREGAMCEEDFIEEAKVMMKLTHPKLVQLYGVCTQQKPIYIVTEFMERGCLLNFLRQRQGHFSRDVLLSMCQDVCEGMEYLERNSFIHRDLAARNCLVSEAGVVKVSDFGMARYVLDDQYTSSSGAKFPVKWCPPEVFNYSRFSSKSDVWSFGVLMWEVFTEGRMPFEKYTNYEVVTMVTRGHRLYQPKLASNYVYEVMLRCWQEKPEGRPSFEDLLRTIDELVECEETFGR
The following applies: at 0.1 µM.

Assay [13] concerns the target T1, Tyrosine-protein kinase Tec (Homo sapiens). The following applies: at 1 µM.
For assay [14], the target named is Angiopoietin-1 receptor (Homo sapiens) (UniProt Q02763). The following applies: at 0.1 µM.
The target is the same in assay [15]. To be noted: at 1 µM.
Assay [16] concerns the target T2, Non-receptor tyrosine-protein kinase TNK1 (Homo sapiens) (UniProt Q13470).
T2 sequence (whole entry): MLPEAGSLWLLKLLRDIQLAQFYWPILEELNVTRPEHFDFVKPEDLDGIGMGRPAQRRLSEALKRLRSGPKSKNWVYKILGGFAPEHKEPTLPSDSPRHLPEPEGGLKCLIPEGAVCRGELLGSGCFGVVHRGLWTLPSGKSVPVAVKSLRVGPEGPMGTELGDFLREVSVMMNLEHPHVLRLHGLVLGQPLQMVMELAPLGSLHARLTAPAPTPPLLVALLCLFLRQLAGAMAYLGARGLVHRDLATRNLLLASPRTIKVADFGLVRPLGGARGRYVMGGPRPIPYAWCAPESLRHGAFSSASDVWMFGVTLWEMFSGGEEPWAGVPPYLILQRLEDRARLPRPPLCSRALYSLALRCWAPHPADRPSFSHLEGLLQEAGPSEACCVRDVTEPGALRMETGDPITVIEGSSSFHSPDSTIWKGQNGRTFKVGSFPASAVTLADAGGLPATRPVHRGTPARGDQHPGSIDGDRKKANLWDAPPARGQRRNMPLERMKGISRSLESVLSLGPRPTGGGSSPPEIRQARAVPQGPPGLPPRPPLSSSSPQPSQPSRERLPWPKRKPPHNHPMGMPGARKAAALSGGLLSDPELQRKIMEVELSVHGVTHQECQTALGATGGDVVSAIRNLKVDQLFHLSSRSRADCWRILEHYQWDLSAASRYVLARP
To be noted: at 0.1 µM.

Assay [17] concerns the target T2, Non-receptor tyrosine-protein kinase TNK1 (Homo sapiens). The following applies: at 1 µM.
Assay [18] has as its target Activated CDC42 kinase 1 (Homo sapiens) (UniProt Q07912). The following applies: at 0.1 µM.
The target is the same in assay [19]. To be noted: at 1 µM.
Assay [20] deals with High affinity nerve growth factor receptor (Homo sapiens) (UniProt P04629). The following applies: at 0.1 µM.
Sequence of High affinity nerve growth factor receptor (Homo sapiens) (P04629 33-796 limits assumed): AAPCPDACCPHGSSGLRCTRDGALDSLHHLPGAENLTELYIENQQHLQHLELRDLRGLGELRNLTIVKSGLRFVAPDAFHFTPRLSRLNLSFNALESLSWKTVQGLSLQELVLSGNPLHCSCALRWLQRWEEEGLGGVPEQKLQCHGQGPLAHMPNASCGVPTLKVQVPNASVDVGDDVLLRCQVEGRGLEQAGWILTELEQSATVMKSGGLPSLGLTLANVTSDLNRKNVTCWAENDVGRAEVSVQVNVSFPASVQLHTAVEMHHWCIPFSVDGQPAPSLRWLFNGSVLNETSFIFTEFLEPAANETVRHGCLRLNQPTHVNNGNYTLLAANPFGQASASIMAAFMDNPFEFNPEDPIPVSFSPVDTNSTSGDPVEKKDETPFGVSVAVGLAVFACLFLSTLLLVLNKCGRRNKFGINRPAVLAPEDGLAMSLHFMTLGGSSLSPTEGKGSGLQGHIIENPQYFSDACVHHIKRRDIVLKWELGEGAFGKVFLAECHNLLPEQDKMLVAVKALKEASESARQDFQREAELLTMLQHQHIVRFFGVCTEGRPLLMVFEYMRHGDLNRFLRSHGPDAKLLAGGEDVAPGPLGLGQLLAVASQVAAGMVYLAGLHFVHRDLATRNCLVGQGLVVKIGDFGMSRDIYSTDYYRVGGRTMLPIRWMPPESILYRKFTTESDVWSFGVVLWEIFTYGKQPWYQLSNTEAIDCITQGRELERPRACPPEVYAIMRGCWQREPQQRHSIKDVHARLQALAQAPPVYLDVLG

Sequence of Macrophage-stimulating protein receptor (Homo sapiens) (Q04912 25-304 limits assumed): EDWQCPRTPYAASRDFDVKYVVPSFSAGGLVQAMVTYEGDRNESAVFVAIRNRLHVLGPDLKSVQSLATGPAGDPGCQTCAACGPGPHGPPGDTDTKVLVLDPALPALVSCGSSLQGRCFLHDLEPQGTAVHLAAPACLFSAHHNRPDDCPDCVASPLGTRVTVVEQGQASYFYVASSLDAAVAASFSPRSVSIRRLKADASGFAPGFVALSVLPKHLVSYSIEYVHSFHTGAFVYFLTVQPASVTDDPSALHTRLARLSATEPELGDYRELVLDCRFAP
Sequence of Macrophage-stimulating protein receptor (Homo sapiens) (Q04912 310-1400 limits assumed): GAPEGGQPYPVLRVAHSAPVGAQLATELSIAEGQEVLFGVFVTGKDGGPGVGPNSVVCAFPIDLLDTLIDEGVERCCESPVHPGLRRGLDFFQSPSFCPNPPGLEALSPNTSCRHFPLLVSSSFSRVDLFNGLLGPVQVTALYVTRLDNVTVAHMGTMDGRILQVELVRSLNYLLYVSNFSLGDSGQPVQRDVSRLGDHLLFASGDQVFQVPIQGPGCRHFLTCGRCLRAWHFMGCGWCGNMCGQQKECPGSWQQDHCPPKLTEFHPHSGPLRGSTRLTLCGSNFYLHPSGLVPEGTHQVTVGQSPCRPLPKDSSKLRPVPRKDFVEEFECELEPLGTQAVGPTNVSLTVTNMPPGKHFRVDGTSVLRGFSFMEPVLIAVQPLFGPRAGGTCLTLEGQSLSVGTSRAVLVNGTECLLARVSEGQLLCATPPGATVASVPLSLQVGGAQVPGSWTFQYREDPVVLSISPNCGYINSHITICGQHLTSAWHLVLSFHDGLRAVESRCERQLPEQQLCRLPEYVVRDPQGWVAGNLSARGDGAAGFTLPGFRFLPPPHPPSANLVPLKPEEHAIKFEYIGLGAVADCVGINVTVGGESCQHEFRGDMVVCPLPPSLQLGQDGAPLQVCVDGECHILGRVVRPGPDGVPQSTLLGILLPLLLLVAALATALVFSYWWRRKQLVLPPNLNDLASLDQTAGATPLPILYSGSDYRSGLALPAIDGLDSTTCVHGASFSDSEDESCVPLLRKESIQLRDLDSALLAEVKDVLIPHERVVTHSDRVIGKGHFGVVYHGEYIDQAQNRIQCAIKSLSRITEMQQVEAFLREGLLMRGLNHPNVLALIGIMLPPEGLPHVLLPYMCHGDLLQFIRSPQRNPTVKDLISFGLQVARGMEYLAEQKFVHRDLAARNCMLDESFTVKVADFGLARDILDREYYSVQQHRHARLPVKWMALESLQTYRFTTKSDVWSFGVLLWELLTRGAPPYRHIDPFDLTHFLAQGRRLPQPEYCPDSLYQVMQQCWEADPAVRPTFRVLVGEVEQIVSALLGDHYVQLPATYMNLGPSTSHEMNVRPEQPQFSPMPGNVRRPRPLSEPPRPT
Sequence of Proto-oncogene tyrosine-protein kinase ROS (Homo sapiens) (P08922 whole entry): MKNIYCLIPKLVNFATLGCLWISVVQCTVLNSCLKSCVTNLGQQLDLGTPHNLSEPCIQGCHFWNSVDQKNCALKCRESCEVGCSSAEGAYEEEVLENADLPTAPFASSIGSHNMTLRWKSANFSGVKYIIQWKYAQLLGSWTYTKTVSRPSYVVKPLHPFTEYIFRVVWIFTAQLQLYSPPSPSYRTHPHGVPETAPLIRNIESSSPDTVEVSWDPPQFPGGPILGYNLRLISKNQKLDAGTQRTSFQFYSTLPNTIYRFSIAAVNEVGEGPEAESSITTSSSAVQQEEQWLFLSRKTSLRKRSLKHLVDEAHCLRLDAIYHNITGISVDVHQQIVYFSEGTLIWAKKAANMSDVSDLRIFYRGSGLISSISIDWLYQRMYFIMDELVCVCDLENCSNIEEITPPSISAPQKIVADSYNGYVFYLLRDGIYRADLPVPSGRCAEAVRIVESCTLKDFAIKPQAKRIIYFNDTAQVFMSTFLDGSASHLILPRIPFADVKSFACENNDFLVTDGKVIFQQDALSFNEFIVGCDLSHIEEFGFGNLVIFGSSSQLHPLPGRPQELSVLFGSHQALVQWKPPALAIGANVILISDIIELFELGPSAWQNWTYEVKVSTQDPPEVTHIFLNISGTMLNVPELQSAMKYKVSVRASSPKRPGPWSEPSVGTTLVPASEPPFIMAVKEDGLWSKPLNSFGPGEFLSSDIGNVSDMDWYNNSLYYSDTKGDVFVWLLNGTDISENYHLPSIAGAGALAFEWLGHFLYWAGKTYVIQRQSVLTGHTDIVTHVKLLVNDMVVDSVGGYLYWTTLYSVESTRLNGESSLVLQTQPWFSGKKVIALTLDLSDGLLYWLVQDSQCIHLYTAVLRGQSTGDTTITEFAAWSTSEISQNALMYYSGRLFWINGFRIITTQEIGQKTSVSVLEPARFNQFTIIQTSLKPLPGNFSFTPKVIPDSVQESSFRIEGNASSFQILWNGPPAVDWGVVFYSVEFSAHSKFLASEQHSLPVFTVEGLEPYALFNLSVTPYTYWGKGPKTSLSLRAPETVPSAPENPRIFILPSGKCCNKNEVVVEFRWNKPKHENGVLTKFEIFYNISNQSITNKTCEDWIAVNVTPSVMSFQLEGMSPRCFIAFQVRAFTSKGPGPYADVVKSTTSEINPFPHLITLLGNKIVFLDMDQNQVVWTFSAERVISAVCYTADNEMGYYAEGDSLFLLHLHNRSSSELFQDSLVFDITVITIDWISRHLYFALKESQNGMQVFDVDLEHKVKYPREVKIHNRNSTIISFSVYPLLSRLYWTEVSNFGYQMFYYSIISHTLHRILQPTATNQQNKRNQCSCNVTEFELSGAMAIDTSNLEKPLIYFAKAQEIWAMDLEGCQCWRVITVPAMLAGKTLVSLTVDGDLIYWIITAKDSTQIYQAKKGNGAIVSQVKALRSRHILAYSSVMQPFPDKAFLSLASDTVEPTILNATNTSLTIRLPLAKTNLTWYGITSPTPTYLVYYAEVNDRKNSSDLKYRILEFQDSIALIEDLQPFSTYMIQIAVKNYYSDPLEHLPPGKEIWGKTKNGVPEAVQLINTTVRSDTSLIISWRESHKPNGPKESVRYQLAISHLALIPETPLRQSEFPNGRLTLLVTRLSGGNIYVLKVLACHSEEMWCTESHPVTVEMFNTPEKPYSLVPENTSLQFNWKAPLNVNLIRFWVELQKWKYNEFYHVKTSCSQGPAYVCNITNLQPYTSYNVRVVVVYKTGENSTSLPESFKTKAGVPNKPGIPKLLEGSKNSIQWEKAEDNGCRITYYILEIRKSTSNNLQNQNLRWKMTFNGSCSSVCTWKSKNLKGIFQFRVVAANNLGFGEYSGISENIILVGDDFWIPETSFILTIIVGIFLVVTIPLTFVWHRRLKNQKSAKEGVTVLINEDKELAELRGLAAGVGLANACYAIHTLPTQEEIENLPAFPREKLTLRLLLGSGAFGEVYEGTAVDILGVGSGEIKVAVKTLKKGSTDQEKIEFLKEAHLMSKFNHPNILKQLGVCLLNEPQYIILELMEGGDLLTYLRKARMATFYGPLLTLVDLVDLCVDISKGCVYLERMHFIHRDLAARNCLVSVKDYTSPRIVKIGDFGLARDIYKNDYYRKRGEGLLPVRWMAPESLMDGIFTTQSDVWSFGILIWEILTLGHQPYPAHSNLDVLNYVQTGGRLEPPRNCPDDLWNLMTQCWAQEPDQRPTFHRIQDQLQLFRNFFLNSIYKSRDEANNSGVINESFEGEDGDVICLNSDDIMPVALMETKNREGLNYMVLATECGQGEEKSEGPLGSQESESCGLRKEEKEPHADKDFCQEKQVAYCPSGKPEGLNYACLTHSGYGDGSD
Sequence of Proto-oncogene tyrosine-protein kinase Src (Homo sapiens) (P12931 2-536 limits assumed): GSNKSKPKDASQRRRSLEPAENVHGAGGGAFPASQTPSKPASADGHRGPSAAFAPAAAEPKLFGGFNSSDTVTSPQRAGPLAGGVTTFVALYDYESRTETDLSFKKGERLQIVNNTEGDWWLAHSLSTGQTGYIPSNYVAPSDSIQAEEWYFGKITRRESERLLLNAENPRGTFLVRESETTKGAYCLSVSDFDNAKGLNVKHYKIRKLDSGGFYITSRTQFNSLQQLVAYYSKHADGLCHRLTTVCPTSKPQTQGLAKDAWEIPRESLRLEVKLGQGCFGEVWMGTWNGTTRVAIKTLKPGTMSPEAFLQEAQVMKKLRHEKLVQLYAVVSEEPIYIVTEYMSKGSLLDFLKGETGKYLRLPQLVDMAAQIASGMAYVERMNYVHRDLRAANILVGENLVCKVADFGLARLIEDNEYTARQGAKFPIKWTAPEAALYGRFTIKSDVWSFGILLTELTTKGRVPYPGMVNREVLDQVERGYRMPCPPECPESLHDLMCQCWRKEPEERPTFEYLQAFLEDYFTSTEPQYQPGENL

For the compound `c1ccc(-c2n[nH]cc2-c2ccnc(-c3ccc(OCCn4ccnc4)cc3)c2)nc1`, the inhibition (commonly the drop in the measured response relative to a control, in per cent) in [1] was 19.1%; in [2], 3.8%; in assay [3], 3.01%; in [4], 3.08%; in assay [5], 10.7%; in assay [6], -2.63%. Moreover, the inhibition in assay [7] is 8.69%; in [8], 0.16%; in [9], 3.94%; in assay [10], -0.7%; in [11], 0.33%; in assay [12] it was 0.42%. For the same compound, the inhibition in [13] is 0.73%; in assay [14] it was 0.28%; in assay [15], 3.93%; in assay [16], -0.4%; in assay [17], 5.89%; in assay [18] it was -0.42%. Besides, the inhibition in assay [19] was 0.83%; in [20], 2.17%.

For `Cn1c(-c2nonc2N)nc2cnccc21`, the inhibition in [1] is 7.82%; in assay [2], 5.57%; in assay [3] it was -0.92%; in assay [4], 2.77%; in assay [5] it was 3.73%; in assay [6], -0.58%. Besides, the inhibition in assay [7] was 6.9%; in assay [8] it was 0.1%; in assay [9] it was 4.56%; in assay [10], -1.4%; in assay [11], 0.59%; in assay [12] it was 4.08%. In addition, the inhibition in [13] is 3.99%; in [14], 1.46%; in assay [15], 2.07%; in [16], 1.08%; in assay [17], 0.76%; in [18], 0.75%. In addition, the figures for the inhibition in assay [19] and in assay [20] were 0.19% and 1.03%, respectively.

Turning to `CCS(=O)(=O)c1ccc(OC)c(Nc2ncc(-c3cccc(C(C)=O)c3)o2)c1`, the inhibition in [1] was 39.2%; in assay [2], -2.76%; in assay [3], 3.79%; in assay [4] it was 3.34%; in [5], 16.5%; in [6], 16.3%. The inhibition in assay [7] was 70.7%; in [8], 0.94%; in [9], 17.7%; in [10] it was -5.14%; in assay [11], -2.16%; in [12], 6.22%. Besides, the inhibition in [13] is 26.6%; in assay [14] it was 2.09%; in assay [15], 9.26%; in assay [16], 15.3%; in assay [17] it was 66.9%; in [18], 1.65%. In addition, the inhibition in assay [19] is 6.5%; in assay [20] it was 4.29%.

Consider `CS(=O)(=O)CCNCc1ccc(-c2ccc3ncnc(Nc4ccc(OCc5cccc(C(F)(F)F)c5)cc4)c3c2)o1`, for which the inhibition in [1] is 6.5%; in [2], -1.41%; in assay [3], 3.05%; in assay [4], 6.2%; in [5], 8.72%; in assay [6], 9.03%. In addition, the inhibition in assay [7] is 15.8%; in [8], -3.48%; in assay [9], -3.22%; in assay [10], -1.19%; in assay [11], -0.03%; in assay [12], 6.62%. Also, the inhibition came out at 4.52% in [13]; 3.37% in assay [14]; 4.84% in assay [15]; 0.64% in [16]; 5.33% in [17]; 0.49% in assay [18]. The inhibition in assay [19] amounted to 0.96%; in [20] it was 2.16%.

For the compound `Cc1cc(O)cc(C)c1/C=C/c1cncc(C(=O)OC(C)(C)C)c1`, the inhibition came to 12.1% in assay [1]; 8.51% in assay [2]; 8.66% in assay [3]; 6.94% in assay [4]; 10.4% in [5]; 14.1% in assay [6]. Besides, the inhibition in [7] was 58.6%; in assay [8], 10.2%; in assay [9], 43.4%; in assay [10], -0.49%; in assay [11], 0.64%; in assay [12] it was 5.96%. The inhibition in assay [13] came out at 30.2%; in assay [14], 2.09%; in [15] it was 3.67%; in assay [16], 2.08%; in [17], 15.7%; in [18] it was 1.33%. For the same compound, the inhibition worked out at 4.9% in assay [19] and 3.36% in assay [20].

`CCOc1ccc2c(-c3ccnc(Nc4cc(OC)cc(C(F)(F)F)c4)n3)cnn2n1`: the inhibition is 5.26% in assay [1]; 8% in [2]; 7.47% in [3]; 4.18% in [4]; 20.7% in assay [5]; -3.54% in assay [6]. In addition, the inhibition in assay [7] was 16.3%; in assay [8], 2.39%; in assay [9], 4.4%; in assay [10], -3.45%; in [11], -0.62%; in assay [12], 2.25%. The inhibition is 7.24% in assay [13]; 7.37% in assay [14]; 13.5% in assay [15]; 2.46% in assay [16]; 12.4% in assay [17]; 0.16% in assay [18]. For the same compound, the figures for the inhibition in assay [19] and in assay [20] were 1.19% and 0.62%, respectively.

As for `O=C(Nc1n[nH]c2nnc(-c3cccnc3)cc12)C1CC1`, the inhibition in assay [1] is 3.64%; in [2], -2.07%; in [3], -3.95%; in assay [4], -0.02%; in assay [5] it was 1.38%; in assay [6], 0.98%. The inhibition amounted to 2.5% in [7]; 2.39% in assay [8]; 0.54% in assay [9]; 1.35% in assay [10]; 0.88% in [11]; 0.17% in assay [12]. The inhibition in [13] is 3.48%; in assay [14] it was 1.38%; in assay [15], 1.88%; in assay [16], -1.13%; in assay [17], 0.09%; in [18], 0.32%. For the same compound, the values for the inhibition in assay [19] and in assay [20] were 1.68% and 0.12%, respectively.

In the case of `COC(=O)Nc1nc2cc(Oc3ccc(NC(=O)Nc4ccccc4)cc3)ccc2[nH]1`, the inhibition amounted to 25.8% in [1]; 7.21% in assay [2]; 8.17% in [3]; 2.15% in [4]; 2.86% in assay [5]; 5.93% in assay [6]. For the same compound, the inhibition in assay [7] was 7.76%; in [8], 0.48%; in assay [9] it was -1.09%; in assay [10], -5.19%; in assay [11], 0.09%; in assay [12] it was 1.83%. In addition, the inhibition came out at 1.84% in assay [13]; 5.37% in [14]; 9.24% in assay [15]; 2.64% in [16]; 4.12% in assay [17]; 0.69% in assay [18]. For the same compound, the inhibition turned out to be 1.18% in assay [19] and 2.62% in [20].

In the case of `CN1CCC(n2cnc(-c3ccc(F)cc3)c2-c2ccnc(NCCO)n2)CC1`, the inhibition in [1] is 15.2%; in assay [2] it was -0.99%; in assay [3], -1.06%; in assay [4], 6.65%; in assay [5], 2.72%; in assay [6] it was 2.31%. Besides, the inhibition in assay [7] is 7.94%; in [8], -0.64%; in assay [9], -0.42%; in [10] it was -2.08%; in assay [11] it was -1.12%; in assay [12], 6.05%. Also, the inhibition in [13] worked out at 5.09%; in assay [14] it was 1.8%; in assay [15] it was 3.36%; in assay [16] it was 4.89%; in assay [17], 10.8%; in assay [18], 1.7%. Moreover, the figures for the inhibition in assay [19] and in assay [20] were 2.83% and 2.11%, respectively.

The values are drawn from ChEMBL document CHEMBL1961873, “Compounds: GSK PKIS; Assays: Nanosyn kinase panel” (2012).
